Source: PubChem
Compounds with a hit are over-represented: about 2.4% of the library has one in this group of screens.
Pol eta inh: DNA polymerase eta (human) inhibition; Q9Y253; recombinant Pol eta, fluorescent DNA replication assay; Potency, µM (titrated, usually from 114 µM), usual class: inhibitors; hit rate 1.2% among 390,000; AID 588591
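Pol eta (10 nM) was preincubated with compounds for 15 min at room temperature, after which fluorescent replication substrate (50 nM final) was added to start the reaction. Fluorescence was read kinetically at 0 and 10 min.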
Pol beta inh: DNA polymerase beta (human) inhibition. P06746. Pol beta primer extension/strand displacement, fluorescence kinetic. Potency, µM (highest dose often 114 µM), usual class: inhibitors. hit rate 1.3% among 340,000. AID 485314
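10 nM enzyme + cpd, 15 min RT; start with substrate 50 nM final; read 0 min and after 10 min RT. Corrected, normalized data; 4-parameter Hill curve fit.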
POLI inh: blocks human DNA polymerase iota activity. Q9UNA4. Pol iota fluorescent replication assay, 10 min. Potency, µM (top dose mostly 115 µM), usual class: inhibitors. hit rate 1% among 390,000. AID 588590
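Pol iota at 10 nM preincubated 15 min with compounds at room temperature; reaction started with fluorescent substrate, 50 nM final. Fluorescence read kinetically at 0 and 10 min; buffer-only wells as negative control.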
WRN helicase inh: inhibitors of human WRN helicase. Q14191. WRN helicase unwinding, fluorescent forked duplex, kinetic. Potency, µM (titrated, usually from 114 µM), most hits filed as inhibitors. hit rate 0.46% among 360,000. AID 651768; further: nearly all actives have a fitted effect of over 55% in size
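Screening of the MLSMR collection measured strand separation of a quenched forked DNA duplex (100 nM) by 20 nM WRN with 2 mM ATP, all final. Compounds were preincubated with enzyme 15 min at room temperature.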
FEN1 inh: human FEN1 inhibition; P39748; hit rate 0.35% among 390,000; Recombinant FEN1 flap cleavage, fluorescence, 15 min; Potency, µM (top dose mostly 114 µM), actives largely listed as inhibitors; further: nearly all actives have a fitted effect of over 65% in size
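Recombinant FEN1 (10 nM) was preincubated with pin-transferred compounds for 15 min at room temperature, then flap DNA substrate (50 nM final) was added. Plates were read at 0 and 15 min, and normalized concentration–response data were fitted to a four-parameter Hill equation.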
POLK inh: DNA polymerase kappa (human) inhibition | Q9UBT6 | purified Pol kappa, fluorescent DNA synthesis assay, 10 min | Potency, µM (highest dose often 107 µM), hits mostly inhibitors | hit rate 0.53% among 400,000 | AID 588579
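Inhibition of 10 nM Pol kappa is measured by a fluorescent read-out at 0 and 10 min following addition of 50 nM substrate (final), with a 15-min room-temperature compound preincubation.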
Hits are given with their value; . = inactive; ? = inconclusive; / = no result given; [ ] = remark or other dose. The call rests on the fitted dose curve; in most records, active means well fitted curve in the direction sought with a large enough effect; inconclusive means small, poorly fitted or top-dose-only effect, or another doubt; inactive means no such curve, though single readings can be large; an effect the other way counts as inactive or inconclusive.

SMILES | Pol eta inh | Pol beta inh | POLI inh | WRN helicase inh | FEN1 inh | POLK inh
Cc1sc2nc(CN3CCCC3)nc(NCc3ccncc3)c2c1C | . | . | . | . | . | .
CN(C)c1nc(=NCc2cccs2)ss1 | . | / | . | 22.4µM | . | .
CCOc1cc(C(c2c(C)[nH]n(-c3ccccc3)c2=O)c2c(C)[nH]n(-c3ccccc3)c2=O)ccc1O | . | . | 1.6µM | / | ? | .
Cc1nc(NC2=NCN(CCCN3CCOCC3)CN2)nc2c(C)cccc12 | . | . | ? | . | 39.8µM | .
Cc1ccc(-c2ccc(=O)n(CC(=O)NCc3ccco3)n2)cc1 | . | . | . | . | . | .
O=C(c1cccs1)N(Cc1ccco1)c1ccc(O)cc1 | / | / | . | / | . | .
CN1/C(=C/c2cccc[n+]2CCO)Sc2ccccc21 | . | ? | . | . | . | .
CCOc1ccc2nc(SCC(=O)c3ccc(O)cc3O)sc2c1 | ? | 35.5µM | ? | . | . | ?
O=C1CCc2cc(S(=O)(=O)NC3CCCCC3)cc3c2N1CC3 | ? | / | 50µM | . | . | .
COc1cc(/C=N/NC(=O)c2cc3ccccc3cc2O)ccc1OCCN1CCCCC1 | . | 79µM | ? | . | ? | .
CC(C)ON(C(C(=O)NO)C(C)C)S(=O)(=O)c1ccc(-c2ccccc2)cc1 (configuration not stated) | / | / | / | / | / | .
CN(C)C(CNC(=O)CCOc1ccccc1)c1ccco1 (configuration not stated) | ? | ? | 31.6µM | . | . | 79.4µM
COc1cccc(Cn2c(=O)c(-c3cccs3)nc3cnc(N(C)C)nc32)c1 | / | / | / | / | / | .
Cc1cccc(C(=O)Nc2ccc(C(=O)OCc3cc(=O)n4c(C)csc4n3)cc2)c1 | . | 13µM | . | / | . | .
COC(=O)C1=C(C)N(CCCC(=O)O)C(=O)NC1c1ccc(C#N)cc1 (configuration not stated) | . | / | 14.1µM | .[11.6 µM] | . | .
COc1ccc(NC(=O)NNC(=O)c2cc3ccccc3cc2O)cc1 | . | ? | ? | . | . | .
COc1ccc(N2Cc3cccc(C(=O)Nc4ccc(F)cc4)c3C2=O)cc1 | ? | 6.3µM | ? | / | . | ?
CN(C)c1ccc(/C=C2\C=Cc3ccccc32)cc1F | / | / | . | / | . | .
Cc1nc(-c2ccc(Cl)cc2)oc1COC(C)(C)C(=O)O | / | / | / | / | / | .[19.4 µM]
O=C(COc1c(Cl)cccc1Cl)NN1C(=O)CSC1=S | . | . | 17.8µM | .[11.6 µM] | . | .
Cc1onc(-c2ccccc2)c1C(=O)Nc1nnc(COc2ccc(Cl)cc2)s1 | . | . | . | 56µM | . | .
COc1ccc2[nH]c(S(=O)Cc3ncc(C)c(OC)c3C)nc2n1 (configuration not stated) | / | / | / | / | / | .[19.4 µM]
COc1cc(/C=N/NC(=O)c2ccc(COc3ccccc3Cl)o2)cc(Br)c1O | ? | 28µM | ? | . | . | .
Cc1[nH]n(-c2ccccc2)c(=O)c1C(c1cc(Cl)ccc1O)c1c(C)[nH]n(-c2ccccc2)c1=O | ? | . | ? | / | ? | .
NS(=O)(=O)c1ccc(NCCCn2ccnc2)c([N+](=O)[O-])c1 | . | . | . | . | . | .
SMILES | Pol eta inh | Pol beta inh | POLI inh | WRN helicase inh | FEN1 inh | POLK inh
CSCC[C@H](NC(=O)[C@H](CC(C)C)NC(=O)CCNC(=O)[C@@H](NC(=O)[C@H](Cc1ccccc1)NC(=O)[C@H](CO)NC(=O)[C@@H](N)CC(=O)O)C(C)C)C(N)=O | / | / | / | / | / | .
COc1cc(N=c2ssnc2Cl)cc(OC)c1OC | . | . | ? | 56µM | . | .
COc1ccc2c3c(cccc13)C(=O)N(O)C2=O | . | 35µM | . | . | 0.35µM | .
COc1ccc(-c2nn(-c3ccccc3)cc2/C=C(\CC(=O)O)c2nc3ccccc3s2)cc1OC | 56µM | ? | ? | ? | . | ?
COc1ccc(/C=N/NC(=O)c2[nH]c3ccc(Br)cc3c2-c2ccccc2)c(C(=O)O)c1OC | 32µM | ? | ? | ? | ? | .
CCOc1ccc2nc(SCC(=O)c3ccc(C)s3)sc2c1 | . | . | . | . | . | .
